Rows were chosen to be rich in hits. Some 0.44% of all compounds tested hit in one or more screens of this group.
TRb-SRC2 inh = disrupts binding of human TR beta to SRC2; AID 1469; Potency, µM (top dose mostly 106 µM), for inactives: at the highest dose activity change, negative = inhibition, hits mostly inhibitors; TRbeta-SRC2 peptide binding, fluorescence polarization; receptor liganded with 1 µM T3; P10828; hit rate 0.065% among 280,000;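 also: potency is read from the fitted curve at half-maximal effect; plate controls were bound peptide for no effect and peptide without receptor for full effect; nearly all actives have a fitted effect of over 50% in size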
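TRb LBD 0.6 uM + Texas Red SRC2 peptide 20 nM, 1 uM T3, Tris buffer w/ 5% DMSO; compound pinned, 5 h RT; FP read ex 555/em 632; normalized to unbound and bound controls.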
RGS12 GoLoco inh-1 = inhibitors of human Gai1-RGS12 GoLoco interaction (red fluorophore); P63096; Gai1:RGS12 GoLoco peptide FP, rhodamine, 10 min; Potency, µM (highest dose often 61.6 µM), for inactives: top-dose activity, negative = inhibition, hits mostly inhibitors; hit rate 0.44% among 230,000; AID 880; active = well fitted inhibition curve with a large enough effect, not every such curve was filed as active; inactive = no such curve, though single readings can be large or run the other way; also: potency is read from the fitted curve at half-maximal effect; % is scaled to controls: 0 for no effect and ±100 for the full control effect; nearly all actives have a fitted effect of over 30% in size
ERG Ets-DNA blk = blocks human ERG Ets domain binding to DNA | fluorescence polarization, His-ERG Ets domain / labelled DNA | AID 624246 | hit rate 0.028% among 370,000 | Potency, µM (doses to about 76.9 µM), inactives show top-dose FP activity, negative = inhibition, most hits filed as inhibitors; active = well fitted inhibition curve with a large enough effect in the polarisation, with a control signal flat; inconclusive = small, poorly fitted or top-dose-only effect, or effect the other way, or a change in a side signal; inactive = no such curve, though single readings can be large or run the other way; the % refers to the polarisation;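 also: polarization taken with two DNA probes labelled with fluorescein and Texas red; potency is read from the fitted curve at half-maximal effect; % of control where 0% means no effect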
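His-tagged ERG Ets domain (1 uM in the protein solution; 300mM KCl, 50mM Tris-HCl, 1mM EDTA, 1mM DTT, pH 7.5) received compound, then a probe mix of 5 nM fluorescein-DNA and 100nM Texas-615-DNA. Fluorescence polarization was read for both dyes.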
TR SRC2 fluor cs = Texas Red fluorescence interference in TRb-SRC2 counter-screen | TRb/SRC2 Texas Red total fluorescence interference | Potency, µM (doses to about 106 µM), inactives show top-dose fluorescence change, negative = quenching | hit rate 0.29% among 280,000; active = well fitted curve in either direction with a large enough effect; inconclusive = small, poorly fitted or top-dose-only effect; also: potency is read from the fitted curve at half-maximal effect; % is scaled to controls: 0 for no effect and ±100 for the full control effect
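Human TRβ ligand-binding domain (0.6 uM) and Texas Red SRC2 peptide (20 nM) in Tris buffer with 1 uM T3 and 5% DMSO were incubated with pinned compound for 5 hr at ambient temperature. Total fluorescence was computed as S + 2P (555/632 nm).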
Apoferritin bind = candidate novel general anesthetic via apoferritin binding; AID 485281; Potency, µM (top dose mostly 77.5 µM), for the others: top-dose activity change, negative = displacement, actives largely listed as inhibitors; hit rate 0.074% among 350,000; apoferritin/1-aminoanthracene competitive binding, fluorescence; also: potency is read from the fitted curve at half-maximal effect; % is scaled to controls: 0 for no effect and ±100 for the full control effect; nearly all actives have a fitted effect of over 20% in size
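Horse-spleen apoferritin (10 uM) was mixed with 50% saturated 1-aminoanthracene in PBS, exposed to compounds for 10 min at room temperature, and read for fluorescence (ex 380 nm, em 535 nm). Competitive displacement was fitted with a four-parameter Hill equation.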
RGS12 GoLoco inh-2 = RGS12 (human) GoLoco motif inhibition, red FP; shares compounds with RGS12 GoLoco inh-1; Gai1/rhodamine-RGS12 GoLoco peptide fluorescence polarization; Potency, µM (titrated, usually from 57.1 µM), for inactives: at the highest dose activity, negative = inhibition, most hits filed as inhibitors; hit rate 50% among 110
Active calls of the source: *; u = inconclusive; x = no result given; ! = a repeat was not active; [ ] = remark or other dose. Unless noted, calls follow the shape of the dose curve; as a rule, active = well fitted curve in the direction sought with a large enough effect; inconclusive = small, poorly fitted or top-dose-only effect, or another doubt; inactive = no such curve, though single readings can be large; an effect the other way counts as inactive or inconclusive.

SMILES	TRb-SRC2 inh	RGS12 GoLoco inh-1	ERG Ets-DNA blk	TR SRC2 fluor cs	Apoferritin bind	RGS12 GoLoco inh-2
Cc1cc(C)nc(SCC(=O)Nc2ccc(N3CCOCC3)cc2)n1	-2%	5µM*	3%	-2%	-2%	4.5µM*
Cc1cc2c(cc1C)[n+](C)cn2CC(O)COCc1ccccc1 (centres undefined)	-2%	11µM*	-9%	-5%	-2%	22µM*
CCCCOCC(C)O (centres undefined)	4%[201 µM]	x	x	-1%[201 µM]	x	x
COc1ccccc1N1CCN(/N=C/c2cccc(O)c2)CC1	-7%	16%	4%	-1%	3%	x
CC/C=C/CCCCCCCCCCOC(C)=O	-1%[201 µM]	x	x	0%[201 µM]	x	x
C[Si]1(C)O[Si](C)(C)O[Si](C)(C)O[Si](C)(C)O[Si](C)(C)O1	-3%[201 µM]	x	x	-2%[201 µM]	x	x
C[n+]1cn(CC(O)COCc2ccccc2)c2ccccc21 (centres undefined)	-11%	16µM*	-5%	-3%	-7%	14µM*
